The source of these data is publication PMC7862700, “An all-to-all approach to the identification of sequence-specific readers for epigenetic DNA modifications on cytosine”.

What all share (assay): DAPPL (digital affinity profiling via proximity ligation, sequencing); 10 mM Tris-HCl pH 7.5, 50 mM NaCl, 1 mM DTT, 4% glycerol, room temperature, 30 min; GST-TFs on glutathione beads, 16-mer random dsDNA library, 0.1% formaldehyde crosslink after washing; high values mean tight binding
One assay concerns the target T1, FEV (Homo sapiens, UniProt Q99581 1-238).
T1 sequence: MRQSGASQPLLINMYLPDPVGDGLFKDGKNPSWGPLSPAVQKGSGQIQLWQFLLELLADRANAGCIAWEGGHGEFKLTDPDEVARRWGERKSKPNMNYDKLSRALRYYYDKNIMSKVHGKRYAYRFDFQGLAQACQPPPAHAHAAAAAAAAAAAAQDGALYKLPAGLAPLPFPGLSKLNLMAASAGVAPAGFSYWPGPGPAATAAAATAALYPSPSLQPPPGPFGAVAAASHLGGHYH
The settings on record: protein: recombinant; tags: N-terminal GST; dsDNA, one strand shown. In outline:
(§1)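 Human transcription factors carrying a GST fusion were produced in yeast, bound to glutathione beads, tagged with DNA barcodes and pooled together with a tag-only sample. Each pool was held with 200 nmole of a random double-stranded 16-mer DNA library in Tris/NaCl/DTT/glycerol buffer for 30 min at room temperature, then washed, crosslinked in 0.1% formaldehyde, proximity-ligated with BsaI/T4 ligase (1 h, 37 °C), PCR-amplified and sequenced on an Illumina NextSeq500. Binding signal is the read frequency of each hexamer for a given factor divided by its frequency in the tag-only sample.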

The target of another assay is ETV5 (Homo sapiens, UniProt P41161 1-510). The settings on record: protein: recombinant; tags: N-terminal GST; dsDNA, one strand shown. In outline: as §1
A further assay deals with HSF1 (Homo sapiens, UniProt Q00613 1-529). The note with it: protein: recombinant; tags: N-terminal GST; chain copies: 3; dsDNA, one strand shown. The method, boiled down:
as §1

The target of a further assay is T2, SPIC (Homo sapiens, UniProt Q8N5J4 1-248).
T2 sequence: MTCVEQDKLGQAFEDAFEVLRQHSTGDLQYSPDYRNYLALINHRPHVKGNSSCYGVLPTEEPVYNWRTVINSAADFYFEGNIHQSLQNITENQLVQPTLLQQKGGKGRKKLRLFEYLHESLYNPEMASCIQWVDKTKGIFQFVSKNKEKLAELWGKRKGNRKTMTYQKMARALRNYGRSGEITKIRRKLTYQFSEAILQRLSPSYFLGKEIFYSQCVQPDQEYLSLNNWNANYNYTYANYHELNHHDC
The note with it: protein: recombinant; tags: N-terminal GST; dsDNA, one strand shown. In outline:
as §1

A further assay deals with ELF4 (Homo sapiens, UniProt Q99607 1-663). The note with it: protein: recombinant; tags: N-terminal GST; dsDNA, one strand shown. In outline: as §1
The next assay addresses T3, ELK4 (Homo sapiens, UniProt P28324-2 1-405).
T3 sequence: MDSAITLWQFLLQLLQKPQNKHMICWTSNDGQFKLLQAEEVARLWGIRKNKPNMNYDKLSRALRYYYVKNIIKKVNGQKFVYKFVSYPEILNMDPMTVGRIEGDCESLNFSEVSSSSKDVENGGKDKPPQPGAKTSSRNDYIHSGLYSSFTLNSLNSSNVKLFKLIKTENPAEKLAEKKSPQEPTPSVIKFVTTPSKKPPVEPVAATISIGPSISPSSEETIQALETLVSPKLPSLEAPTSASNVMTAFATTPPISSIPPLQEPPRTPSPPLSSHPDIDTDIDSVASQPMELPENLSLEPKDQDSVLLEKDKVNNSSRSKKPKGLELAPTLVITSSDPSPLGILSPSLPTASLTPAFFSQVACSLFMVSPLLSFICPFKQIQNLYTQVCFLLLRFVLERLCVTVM
The settings on record: protein: recombinant; tags: N-terminal GST; dsDNA, one strand shown. In outline:
as §1

A further assay has as its target T4, ETV2 (Homo sapiens, UniProt O00321 1-342).
T4 sequence: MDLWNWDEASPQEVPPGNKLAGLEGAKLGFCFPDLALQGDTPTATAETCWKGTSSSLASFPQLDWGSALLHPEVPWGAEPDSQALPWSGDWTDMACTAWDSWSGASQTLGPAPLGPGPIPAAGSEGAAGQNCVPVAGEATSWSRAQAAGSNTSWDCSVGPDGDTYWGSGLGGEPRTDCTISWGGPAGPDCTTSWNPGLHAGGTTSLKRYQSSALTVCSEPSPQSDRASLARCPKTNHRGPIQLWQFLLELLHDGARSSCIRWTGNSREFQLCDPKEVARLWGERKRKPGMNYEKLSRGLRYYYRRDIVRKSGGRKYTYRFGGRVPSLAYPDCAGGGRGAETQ
The settings on record: protein: recombinant; tags: N-terminal GST; dsDNA, one strand shown. In outline: as §1

In another assay the target is T5, ELF3 (Homo sapiens, UniProt P78545 1-371).
T5 sequence: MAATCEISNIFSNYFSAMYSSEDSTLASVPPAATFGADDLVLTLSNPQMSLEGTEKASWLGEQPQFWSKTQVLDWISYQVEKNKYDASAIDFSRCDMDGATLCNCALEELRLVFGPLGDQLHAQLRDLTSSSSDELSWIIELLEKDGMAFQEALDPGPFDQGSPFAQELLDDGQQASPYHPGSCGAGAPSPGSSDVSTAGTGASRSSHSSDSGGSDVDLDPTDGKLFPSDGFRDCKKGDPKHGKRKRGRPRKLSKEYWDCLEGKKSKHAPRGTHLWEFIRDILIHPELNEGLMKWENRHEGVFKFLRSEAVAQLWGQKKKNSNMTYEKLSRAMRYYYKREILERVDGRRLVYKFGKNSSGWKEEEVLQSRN
The settings on record: protein: recombinant; tags: N-terminal GST; dsDNA, one strand shown. In outline: as §1

The next assay has as its target CRX (Homo sapiens, UniProt O43186 1-299). The settings on record: protein: recombinant; tags: N-terminal GST; dsDNA, one strand shown. In outline: as §1
A further assay deals with ETV1 (Homo sapiens, UniProt P50549 1-477). The note with it: protein: recombinant; tags: N-terminal GST; dsDNA, one strand shown. In outline:
as §1

The target of another assay is T6, ERF (Homo sapiens, UniProt P50548 1-548).
T6 sequence: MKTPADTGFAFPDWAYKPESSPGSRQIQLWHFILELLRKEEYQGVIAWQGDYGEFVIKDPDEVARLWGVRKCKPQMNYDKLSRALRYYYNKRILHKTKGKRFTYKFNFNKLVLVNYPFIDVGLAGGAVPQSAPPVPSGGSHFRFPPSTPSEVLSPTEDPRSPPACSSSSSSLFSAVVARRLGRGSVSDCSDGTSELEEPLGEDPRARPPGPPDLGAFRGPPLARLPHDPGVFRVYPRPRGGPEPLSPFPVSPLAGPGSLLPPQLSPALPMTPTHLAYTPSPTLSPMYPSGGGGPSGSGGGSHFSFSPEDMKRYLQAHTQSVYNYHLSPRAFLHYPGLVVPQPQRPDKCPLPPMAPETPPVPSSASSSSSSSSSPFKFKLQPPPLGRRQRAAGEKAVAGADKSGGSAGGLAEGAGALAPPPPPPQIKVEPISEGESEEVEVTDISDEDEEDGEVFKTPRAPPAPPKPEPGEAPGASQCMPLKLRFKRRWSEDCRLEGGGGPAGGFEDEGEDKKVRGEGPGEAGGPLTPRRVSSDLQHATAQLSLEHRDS
The note with it: protein: recombinant; tags: N-terminal GST; dsDNA, one strand shown. The method, boiled down: as §1

Another assay addresses T7, ETV3L (Homo sapiens, UniProt Q6ZN32 1-361).
T7 sequence: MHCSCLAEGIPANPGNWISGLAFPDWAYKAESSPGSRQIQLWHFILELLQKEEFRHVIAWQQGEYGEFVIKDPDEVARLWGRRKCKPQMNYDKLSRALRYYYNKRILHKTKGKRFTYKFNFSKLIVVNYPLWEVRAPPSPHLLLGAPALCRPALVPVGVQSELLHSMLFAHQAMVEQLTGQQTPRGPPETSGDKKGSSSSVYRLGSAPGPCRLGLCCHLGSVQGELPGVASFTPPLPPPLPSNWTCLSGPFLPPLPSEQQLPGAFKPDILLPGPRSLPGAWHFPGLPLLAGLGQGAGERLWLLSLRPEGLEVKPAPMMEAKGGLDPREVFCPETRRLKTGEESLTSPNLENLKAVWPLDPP
The note with it: protein: recombinant; tags: N-terminal GST; dsDNA, one strand shown. The method, boiled down: as §1

The target of the next assay is T8, ETS2 (Homo sapiens, UniProt P15036 1-469).
T8 sequence: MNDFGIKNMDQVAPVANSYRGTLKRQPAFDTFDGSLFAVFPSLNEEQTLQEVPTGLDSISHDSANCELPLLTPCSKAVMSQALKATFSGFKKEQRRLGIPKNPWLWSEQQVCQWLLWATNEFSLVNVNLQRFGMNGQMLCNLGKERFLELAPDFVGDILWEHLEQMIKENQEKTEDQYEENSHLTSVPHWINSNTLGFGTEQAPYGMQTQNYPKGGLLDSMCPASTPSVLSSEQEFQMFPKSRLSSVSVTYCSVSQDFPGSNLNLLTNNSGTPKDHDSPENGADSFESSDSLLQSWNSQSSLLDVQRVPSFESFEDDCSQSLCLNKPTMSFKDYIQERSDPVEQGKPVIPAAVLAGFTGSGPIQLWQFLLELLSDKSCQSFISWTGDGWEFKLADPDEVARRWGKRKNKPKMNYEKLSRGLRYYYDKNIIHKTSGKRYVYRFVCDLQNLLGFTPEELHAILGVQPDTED
The note with it: protein: recombinant; tags: N-terminal GST; dsDNA, one strand shown. The method, boiled down:
as §1

In a further assay the target is T9, SPDEF (Homo sapiens, UniProt O95238 1-335).
T9 sequence: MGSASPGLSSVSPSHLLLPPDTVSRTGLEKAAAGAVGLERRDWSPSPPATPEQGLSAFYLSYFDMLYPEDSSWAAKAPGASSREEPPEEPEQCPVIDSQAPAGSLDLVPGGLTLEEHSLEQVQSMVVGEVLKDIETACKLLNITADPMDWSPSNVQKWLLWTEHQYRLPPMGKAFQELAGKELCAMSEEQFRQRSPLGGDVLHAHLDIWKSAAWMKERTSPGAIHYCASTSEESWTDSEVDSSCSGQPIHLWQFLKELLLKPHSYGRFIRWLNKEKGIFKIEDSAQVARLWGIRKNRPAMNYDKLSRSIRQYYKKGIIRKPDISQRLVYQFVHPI
The note with it: protein: recombinant; tags: N-terminal GST; dsDNA, one strand shown. The method, boiled down:
as §1

Another assay has as its target T10, ETV7 (Homo sapiens, UniProt Q9Y603 1-341).
T10 sequence: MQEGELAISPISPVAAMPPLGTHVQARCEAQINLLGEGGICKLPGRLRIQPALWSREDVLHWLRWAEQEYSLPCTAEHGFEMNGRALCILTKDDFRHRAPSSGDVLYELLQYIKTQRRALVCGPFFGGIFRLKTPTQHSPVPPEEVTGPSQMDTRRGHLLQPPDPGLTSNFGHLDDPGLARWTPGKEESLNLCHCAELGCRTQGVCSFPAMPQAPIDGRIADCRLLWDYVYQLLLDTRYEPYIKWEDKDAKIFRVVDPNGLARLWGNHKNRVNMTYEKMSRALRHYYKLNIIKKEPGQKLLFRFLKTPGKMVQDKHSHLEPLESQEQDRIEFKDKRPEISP
The note with it: protein: recombinant; tags: N-terminal GST; dsDNA, one strand shown. In outline:
as §1

Another assay concerns the target T11, ELF5 (Homo sapiens, UniProt Q9UKW6-2 1-255).
T11 sequence: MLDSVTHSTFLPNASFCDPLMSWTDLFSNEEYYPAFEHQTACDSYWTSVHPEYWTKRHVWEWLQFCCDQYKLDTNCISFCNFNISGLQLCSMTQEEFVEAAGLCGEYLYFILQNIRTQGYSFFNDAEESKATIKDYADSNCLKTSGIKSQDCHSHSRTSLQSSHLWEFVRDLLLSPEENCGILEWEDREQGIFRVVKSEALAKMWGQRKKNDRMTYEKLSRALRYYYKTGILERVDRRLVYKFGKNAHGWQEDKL
The settings on record: protein: recombinant; tags: N-terminal GST; dsDNA, one strand shown. In outline:
as §1

The target in the next assay is T12, ETV3 (Homo sapiens, UniProt P41162-2 1-143).
T12 sequence: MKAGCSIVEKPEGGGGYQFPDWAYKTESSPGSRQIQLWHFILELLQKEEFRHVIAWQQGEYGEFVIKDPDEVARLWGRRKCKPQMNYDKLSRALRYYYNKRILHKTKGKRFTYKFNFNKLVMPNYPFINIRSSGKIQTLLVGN
The settings on record: protein: recombinant; tags: N-terminal GST; dsDNA, one strand shown. The method, boiled down:
as §1

A further assay addresses ETV6 (Homo sapiens, UniProt P41212 1-452). The note with it: protein: recombinant; tags: N-terminal GST; dsDNA, one strand shown. The method, boiled down:
as §1

ETV1, sequence (P50549 whole entry): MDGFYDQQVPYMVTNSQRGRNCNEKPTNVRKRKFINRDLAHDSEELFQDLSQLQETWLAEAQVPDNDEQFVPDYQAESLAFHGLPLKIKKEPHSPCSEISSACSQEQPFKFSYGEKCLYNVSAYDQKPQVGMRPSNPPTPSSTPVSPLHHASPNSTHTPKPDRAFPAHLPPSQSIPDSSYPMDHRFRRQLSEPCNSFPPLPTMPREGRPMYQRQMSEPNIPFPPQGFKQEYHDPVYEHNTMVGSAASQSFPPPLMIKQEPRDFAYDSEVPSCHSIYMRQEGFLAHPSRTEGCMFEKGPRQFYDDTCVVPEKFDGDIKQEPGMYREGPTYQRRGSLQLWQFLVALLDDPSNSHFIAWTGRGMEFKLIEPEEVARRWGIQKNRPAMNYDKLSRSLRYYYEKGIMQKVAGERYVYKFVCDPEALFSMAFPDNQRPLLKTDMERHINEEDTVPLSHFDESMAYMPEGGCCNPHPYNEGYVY
ETV5, sequence (P41161 whole entry): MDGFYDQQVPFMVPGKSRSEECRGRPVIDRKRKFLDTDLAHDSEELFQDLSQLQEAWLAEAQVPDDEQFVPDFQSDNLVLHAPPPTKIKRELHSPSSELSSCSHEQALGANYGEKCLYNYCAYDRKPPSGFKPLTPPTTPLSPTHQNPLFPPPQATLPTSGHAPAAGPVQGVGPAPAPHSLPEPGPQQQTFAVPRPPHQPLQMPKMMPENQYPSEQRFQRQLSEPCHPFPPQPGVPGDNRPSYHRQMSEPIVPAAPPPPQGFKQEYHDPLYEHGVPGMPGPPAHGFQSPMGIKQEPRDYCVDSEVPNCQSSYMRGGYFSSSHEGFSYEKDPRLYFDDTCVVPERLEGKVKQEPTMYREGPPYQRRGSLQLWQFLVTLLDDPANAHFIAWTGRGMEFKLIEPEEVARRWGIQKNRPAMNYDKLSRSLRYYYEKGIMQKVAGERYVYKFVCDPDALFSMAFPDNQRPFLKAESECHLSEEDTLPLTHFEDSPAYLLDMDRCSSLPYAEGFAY
ETV6, sequence (P41212 whole entry): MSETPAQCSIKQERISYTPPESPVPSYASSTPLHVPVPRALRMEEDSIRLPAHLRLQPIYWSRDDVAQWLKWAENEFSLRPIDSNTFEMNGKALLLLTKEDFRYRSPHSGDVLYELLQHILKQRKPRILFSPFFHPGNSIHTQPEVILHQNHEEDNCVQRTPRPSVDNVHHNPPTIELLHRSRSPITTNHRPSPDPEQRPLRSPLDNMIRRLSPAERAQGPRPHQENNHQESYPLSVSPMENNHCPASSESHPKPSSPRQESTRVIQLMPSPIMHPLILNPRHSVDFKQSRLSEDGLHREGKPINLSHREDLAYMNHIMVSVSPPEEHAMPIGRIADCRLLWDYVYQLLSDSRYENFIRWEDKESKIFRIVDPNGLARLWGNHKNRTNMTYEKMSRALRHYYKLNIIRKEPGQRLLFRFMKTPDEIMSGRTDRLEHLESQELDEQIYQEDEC
ELF4, sequence (Q99607 whole entry): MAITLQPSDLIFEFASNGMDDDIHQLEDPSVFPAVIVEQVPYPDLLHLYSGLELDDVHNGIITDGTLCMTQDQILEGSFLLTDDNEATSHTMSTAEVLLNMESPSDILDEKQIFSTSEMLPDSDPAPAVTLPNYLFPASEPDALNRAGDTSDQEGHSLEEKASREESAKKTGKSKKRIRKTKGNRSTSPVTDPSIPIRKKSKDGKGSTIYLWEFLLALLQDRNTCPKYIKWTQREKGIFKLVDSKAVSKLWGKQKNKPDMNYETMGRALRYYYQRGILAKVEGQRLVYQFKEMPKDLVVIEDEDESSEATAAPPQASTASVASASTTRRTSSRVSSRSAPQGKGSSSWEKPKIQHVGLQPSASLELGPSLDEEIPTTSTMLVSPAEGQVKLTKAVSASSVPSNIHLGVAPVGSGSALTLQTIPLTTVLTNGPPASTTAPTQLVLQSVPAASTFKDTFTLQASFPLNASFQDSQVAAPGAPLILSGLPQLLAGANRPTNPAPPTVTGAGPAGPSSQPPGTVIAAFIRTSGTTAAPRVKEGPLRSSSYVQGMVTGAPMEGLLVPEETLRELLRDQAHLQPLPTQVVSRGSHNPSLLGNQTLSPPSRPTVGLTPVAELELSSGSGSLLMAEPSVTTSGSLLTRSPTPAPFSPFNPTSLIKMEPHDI
HSF1, sequence (Q00613 whole entry): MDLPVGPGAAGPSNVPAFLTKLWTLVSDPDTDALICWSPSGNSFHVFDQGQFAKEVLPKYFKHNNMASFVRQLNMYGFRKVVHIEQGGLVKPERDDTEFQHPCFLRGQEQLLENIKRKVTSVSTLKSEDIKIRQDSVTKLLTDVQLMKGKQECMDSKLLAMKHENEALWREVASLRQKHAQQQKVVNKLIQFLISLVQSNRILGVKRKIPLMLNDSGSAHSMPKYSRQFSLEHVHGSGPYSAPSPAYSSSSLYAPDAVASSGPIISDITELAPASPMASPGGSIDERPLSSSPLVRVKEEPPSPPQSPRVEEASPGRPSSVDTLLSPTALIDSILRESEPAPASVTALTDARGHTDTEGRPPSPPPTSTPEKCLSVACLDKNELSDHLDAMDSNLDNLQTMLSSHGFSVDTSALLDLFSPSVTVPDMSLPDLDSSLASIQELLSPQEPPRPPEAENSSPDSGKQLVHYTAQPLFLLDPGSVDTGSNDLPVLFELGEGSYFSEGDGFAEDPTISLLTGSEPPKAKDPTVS
CRX, sequence (O43186 whole entry): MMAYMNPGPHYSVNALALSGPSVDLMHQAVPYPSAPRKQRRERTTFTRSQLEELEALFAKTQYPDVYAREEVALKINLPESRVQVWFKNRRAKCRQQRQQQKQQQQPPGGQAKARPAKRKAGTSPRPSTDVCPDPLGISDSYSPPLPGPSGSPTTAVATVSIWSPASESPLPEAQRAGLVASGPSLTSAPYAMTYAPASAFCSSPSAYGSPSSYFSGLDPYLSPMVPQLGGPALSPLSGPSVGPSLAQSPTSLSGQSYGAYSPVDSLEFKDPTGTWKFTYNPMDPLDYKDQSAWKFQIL

Consider CAATCC, for which the binding signal was 1.17 fold enrichment (6-mer frequency, TF over GST control) with FEV; 1.12 fold enrichment (6-mer frequency, TF over GST control) in the assay with ETV5; 1.37 fold enrichment (6-mer frequency, TF over GST control) with HSF1; 1.11 fold enrichment (6-mer frequency, TF over GST control) with SPIC; 1.19 fold enrichment (6-mer frequency, TF over GST control) with ELF4; 1.19 fold enrichment (6-mer frequency, TF over GST control) with ELK4. The binding signal was 1.38 fold enrichment (6-mer frequency, TF over GST control) in the assay with ETV2; 1.3 fold enrichment (6-mer frequency, TF over GST control) with ELF3; 1.6 fold enrichment (6-mer frequency, TF over GST control) with CRX; 1.19 fold enrichment (6-mer frequency, TF over GST control) with ETV1; 1.25 fold enrichment (6-mer frequency, TF over GST control) with ERF; 1.2 fold enrichment (6-mer frequency, TF over GST control) with ETV3L. Moreover, the binding signal with ETS2 was 1.22 fold enrichment (6-mer frequency, TF over GST control); in the assay with SPDEF, 1.4 fold enrichment (6-mer frequency, TF over GST control); in the assay with ETV7, 1.16 fold enrichment (6-mer frequency, TF over GST control); with ELF5, 1.21 fold enrichment (6-mer frequency, TF over GST control); with ETV3 it was 1.19 fold enrichment (6-mer frequency, TF over GST control); with ETV6 it was 1.22 fold enrichment (6-mer frequency, TF over GST control).
